In the library only some 2.8% were active in any assay of this set; here they are far more common.
PP1 counter: PP1-alpha phosphatase inhibitors, primary screen, counter-screen for PP5 inhibitor project, biochemical, fluorescence, OMFP substrate, single point. purified PP1alpha. inhibition, % at 6.7 µM. actives 0.9% (n = 320,000). AID 2235, 2010;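 active = inhibition above the mean inhibition of all tested compounds plus 3 SD, computed separately for each screening campaign, cut at about 15% in these data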
SKKanGAS inh: S. pyogenes SKKanGAS growth inhibitors in kanamycin, primary screen, streptokinase expression inhibitor project, SKKanGAS strain, BacTiter-Glo luminescence. 6 h. inhibition, % at 7.5 µM. actives 1.3% (n = 300,000). AID 1662, 2009;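 active = mean replicate score, as percent of positive control median, at least 50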;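 also: strain carries kanamycin resistance gene driven by streptokinase promoter and grows in 40 µg/ml kanamycin; loss of luminescence reflects streptokinase promoter inhibition or plain growth inhibition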
IDE cell inh: human IDE inhibitors in live cells, primary screen, fluorescence polarization, HEK cells, FAbetaB substrate. FAbetaB cleavage. AID 434962, 2010. actives 0.41% (n = 320,000). inhibition, % at 5.59 µM. Insulin-degrading enzyme (Homo sapiens), P14735;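 active = percent inhibition above the average of all tested compounds plus 3 SD, set per screening campaign, cut at about 16% in these data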;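 also: IDE supplied by intact live HEK cells; FP after avidin binding of uncleaved biotin substrate so inhibition keeps polarization high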
Target sequence (P14735 whole entry, looked up): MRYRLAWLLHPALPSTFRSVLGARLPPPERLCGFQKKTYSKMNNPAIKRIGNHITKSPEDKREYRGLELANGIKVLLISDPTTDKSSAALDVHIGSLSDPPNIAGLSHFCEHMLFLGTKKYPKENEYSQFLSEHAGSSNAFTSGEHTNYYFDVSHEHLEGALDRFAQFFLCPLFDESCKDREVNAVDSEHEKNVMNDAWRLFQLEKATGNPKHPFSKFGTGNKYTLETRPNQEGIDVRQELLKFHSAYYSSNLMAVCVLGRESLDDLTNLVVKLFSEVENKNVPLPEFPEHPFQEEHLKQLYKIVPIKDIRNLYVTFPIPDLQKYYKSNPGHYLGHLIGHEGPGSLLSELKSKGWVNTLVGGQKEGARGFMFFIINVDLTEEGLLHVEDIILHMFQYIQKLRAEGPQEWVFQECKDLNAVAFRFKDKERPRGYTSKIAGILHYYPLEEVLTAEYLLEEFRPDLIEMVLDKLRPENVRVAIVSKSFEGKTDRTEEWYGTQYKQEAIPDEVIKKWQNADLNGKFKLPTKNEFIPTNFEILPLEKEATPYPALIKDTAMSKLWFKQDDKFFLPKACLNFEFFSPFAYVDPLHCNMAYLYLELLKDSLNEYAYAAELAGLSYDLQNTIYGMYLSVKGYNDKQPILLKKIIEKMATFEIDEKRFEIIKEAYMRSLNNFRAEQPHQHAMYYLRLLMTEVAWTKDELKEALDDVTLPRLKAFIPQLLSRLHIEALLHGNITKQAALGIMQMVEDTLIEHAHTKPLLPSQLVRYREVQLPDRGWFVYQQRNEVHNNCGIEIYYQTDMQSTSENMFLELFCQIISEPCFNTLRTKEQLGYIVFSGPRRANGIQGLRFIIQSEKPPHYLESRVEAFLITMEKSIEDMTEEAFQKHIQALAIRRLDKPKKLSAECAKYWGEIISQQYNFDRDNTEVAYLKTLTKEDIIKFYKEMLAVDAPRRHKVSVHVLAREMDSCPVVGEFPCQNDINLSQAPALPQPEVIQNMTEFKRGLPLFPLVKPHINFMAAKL
PP5 primary: PP5 phosphatase inhibitors, primary screen, biochemical, fluorescence; Serine/threonine-protein phosphatase 5 (Homo sapiens), P53041; purified PP5c, OMFP substrate fluorescence; inhibition, % at 6.7 µM; actives 0.18% (n = 320,000); AID 1987, 2009;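 active = inhibition above the campaign's mean inhibition across all tested compounds plus 3 SD, cut at about 9.5% in these data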
Granule exo inh: LAMP-1 surface exposure blockers, TALL-104 cells – cell-based, flow cytometry, MLPCN library, primary screen | actives 0.66% (n = 360,000) | TALL-104 LAMP-1 surface exposure; cells stimulated with thapsigargin and PMA | AID 651702, 2012 | inhibition, % at 10 µM;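 active = inhibition above about 55%, limit read from the data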
IDE act: human IDE activators in live cells, primary screen, fluorescence polarization, HEK cells, FAbeta-B substrate | activation, % at 5.96 µM | FAbeta-B cleavage; 0% vehicle, 100% cell-free pure enzyme wells | actives 0.073% (n = 340,000) | AID 493087, 2011 | Insulin-degrading enzyme (Homo sapiens), P14735;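 active = activation above the mean of all tested compounds plus 3 SD, set per screening campaign, cut at about 17% in these data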
Exocytosis CP01: inhibitors of lytic granule exocytosis, confirmation, TALL-104 cells, flow cytometry, Cherry Pick01. shares compounds with Granule exo inh. LAMP-1 externalization; stimulated with PMA plus thapsigargin. inhibition, % at 10 µM. actives 11% (n = 1,500). AID 651954, 2012; in the data active = inhibition above about 60%
Numbers stand for hits; 0 = inactive; - = not tested or not shown.

SMILES	PP1 counter	SKKanGAS inh	IDE cell inh	PP5 primary	Granule exo inh	IDE act	Exocytosis CP01
CCN(Cc1ccccc1)CC(O)COC(c1ccc(OC)cc1)c1ccc(OC)cc1 (stereo not given)	0	0	0	0	66	0	0
COCCN1C=C2C(=O)C(C)(OC(=O)CCC(=O)OC)C(=O)C(Br)=C2C=C1c1ccc(OC)cc1 (stereo not given)	0	0	0	0	0	0	-
CC1(c2ccccc2)NC(=O)N(CC(=O)N2CCN(S(=O)(=O)c3cccc(C(F)(F)F)c3)CC2)C1=O (stereo not given)	-	-	-	-	0	0	-
CCOC(=O)C1(Cc2ccccc2)CCCN(C(=O)COc2ccccc2OC)C1 (stereo not given)	-	-	-	-	0	-	-
Cc1ccccc1Nc1nc(N)nc(COC(=O)c2ccc(S(=O)(=O)N(C)C)cc2)n1	0	0	0	0	63	0	0
CC(=O)c1nnn(-c2c(F)cccc2F)c1C	0	0	0	0	0	0	-
COc1ccc(NC(=O)N(C2CCCCC2)C2CCN(C(C)C)CC2)c(OC)c1	-	0	-	-	70	0	0
COc1ccc(-c2oc3ncnc(NCCCN(C)C)c3c2-c2ccc(OC)cc2)cc1	0	0	0	0	69	0	0
CCN1C(=O)N[C@@H](c2cccc(C(F)(F)F)c2)[C@@H](C(=O)OC)[C@H]1C	0	0	0	0	101	0	0
CC1(C2CC2)NC(=O)N(CC(=O)NCC(=O)Nc2ccc(F)c(F)c2F)C1=O (stereo not given)	-	-	0	-	56	0	0
Cc1ccccc1-n1nc2c(c1NC(=O)CC(C)C)CS(=O)C2 (stereo not given)	0	0	0	0	0	0	-
Cc1cccc(-c2cc(C(=O)Nc3sc(C)c(C)c3C(N)=O)c3ccccc3n2)c1	0	0	0	0	0	0	-
CC(=O)Nc1ccc(NC(=O)C(C)OC(=O)c2ccccc2NS(=O)(=O)c2cccs2)cc1 (stereo not given)	0	0	0	0	0	0	-
CCOC(=O)c1nnn2c1nc(N(CC)CC)c1ccccc12	0	0	0	0	74	0	0
CCCc1ccc(S(=O)(=O)N(C)S(=O)(=O)c2ccc(F)cc2)cc1	0	0	0	0	69.8	0	0
COc1ccc(NC(=O)c2ccc(-c3ccc([N+](=O)[O-])cc3)o2)cc1OC	0	0	0	0	0	0	-
CCOC(=O)N1CCN(CCC(=O)c2ccc(Br)cc2)CC1	-	0	-	-	88	0	0
CCOc1ccc(N)c(SSc2cc(OCC)ccc2N)c1	0	0	0	0	0	0	-
Cc1ccc(S(=O)(=O)c2c(N)n(-c3ccccc3)c3nc4ccccc4nc23)cc1	0	0	0	0	0	0	-
COc1ccc(C[C@H]2CN3C(=NC[C@@H]3Cc3ccc(O)cc3)N2CCNC(=O)c2ccc(C)c(Br)c2)cc1	0	0	0	0	0	0	-
CCOC(=O)Cn1c(=N)n(CCOc2ccc(Br)cc2)c2ccccc21	0	0	0	0	66	-	0
CCCCSc1nnc(-c2ccccc2NC(C)=O)c(=O)[nH]1	0	0	0	0	0	0	-
O=S(=O)(c1ccc(Br)s1)N1CCN(c2ccc(F)cc2)CC1	0	0	0	0	66	0	0
CCCCN(CCO)c1ncnc2sc(-c3ccccc3)cc12	0	0	0	0	91.8	0	0

Bioassay records as filed in PubChem BioAssay.
